Records with an inconclusive call do not appear. The source made the active and inactive calls. The call rests on the fitted dose curve; in most records, active means well fitted curve in the direction sought with a large enough effect; inconclusive means small, poorly fitted or top-dose-only effect, or another doubt; inactive means no such curve, though single readings can be large; an effect the other way counts as inactive or inconclusive.
Assays:
[1] = Cell Viability - LYMP2-005 (AID 967); further: series mostly up to about 92 µM
Summary of the method: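 Acute cytotoxicity is scored as a concentration-dependent drop in intracellular ATP in human lymphoblastoid LYMP2-005 cells after 24 h compound treatment. ATP is quantified by luciferase luminescence, and AC50 is derived by Hill-equation modelling.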

[2] = Cell Viability - LYMP2-009 (AID 968); further: series mostly up to about 92 µM; nearly all actives have a fitted effect of over 55% in size
[3] = Cell Viability - LYMP2-011 (AID 969); further: nearly all actives have a fitted effect of over 60% in size
Summary of the method: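 Acute toxicity is scored as a concentration-dependent drop in intracellular ATP of a human lymphoblastoid line after 24 hr treatment. Values are AC50s modeled with the Hill equation.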

[4] = Cell Viability - LYMP2-013 (AID 970); further: series mostly up to about 92 µM; nearly all actives have a fitted effect of over 55% in size
Summary of the method: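 Acute toxicity was measured in human lymphoblastoid cells (2500/well) exposed to compound titrations for 24 hr, with ATP luminescence (CellTiter-Glo) as read-out and AC50 fitted by Hill equation.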

[5] = Cell Viability - LYMP2-015 (AID 971); further: nearly all actives have a fitted effect of over 55% in size
Summary of the method: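 Acute toxicity was scored as a concentration-dependent drop in intracellular ATP in lymphoblastoid cells after 24 hr compound exposure in complete medium. Detection used CellTiter-Glo luciferase luminescence.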

[6] = Cell Viability - LYMP2-017 (AID 972);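 further: series mostly up to about 92 µM; cells exposed to compound for 24 hours at 37 °C; nearly all actives have a fitted effect of over 55% in size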
Summary of the method: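 Steps: plate 2500 lymphoblastoid cells per well; incubate 5 hr at 37 C; add compound across a concentration series and incubate 24 hr at 37 C; add CellTiter-Glo and read luminescence after 30 min at room temperature; fit Hill curves for AC50.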

[7] = Cell Viability - LYMP2-019 (AID 973); further: nearly all actives have a fitted effect of over 55% in size
Summary of the method: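 Cells plated at 2500/well and allowed 5 hr at 37 C before compound addition. After 24 hr incubation, CellTiter-Glo reagent was added, plates sat 30 min at room temperature, and luminescence was recorded.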

[8] = Cell Viability - LYMP2-023 (AID 975)
Summary of the method: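 Concentration-dependent drop in intracellular ATP measures acute cytotoxicity in a human lymphoblastoid line treated for 24 hours in complete culture medium. AC50 values are taken from Hill-equation fits of qHTS data.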

[9] = Cell Viability - LYMP2-025 (AID 976); further: series mostly up to about 92 µM
Summary of the method: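 In qHTS format, LYMP2-025 lymphoblastoid cells in complete culture medium received compound for 24 hr; ATP-based CellTiter-Glo signal gave viability, with AC50 derived by Hill equation.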

[10] = Cell Viability - LYMP2-002 (AID 977); further: series mostly up to about 92 µM
Summary of the method: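 Luminescent ATP readout (CellTiter-Glo, 30 min room temperature) after 24 h compound exposure at 37 C of a human lymphoblastoid line, 2500 cells/well. AC50 values derived by standard Hill fitting of qHTS concentration-response data.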

Measured: outcome

NC(=O)c1ccccc1O
inactive: all assays above

OC[C@H]1O[C@@H]2O[C@H]3[C@H](O)[C@@H](O)[C@@H](O[C@H]4[C@H](O)[C@@H](O)[C@@H](O[C@H]5[C@H](O)[C@@H](O)[C@@H](O[C@H]6[C@H](O)[C@@H](O)[C@@H](O[C@H]7[C@H](O)[C@@H](O)[C@@H](O[C@H]8[C@H](O)[C@@H](O)[C@@H](O[C@H]1[C@H](O)[C@H]2O)O[C@@H]8CO)O[C@@H]7CO)O[C@@H]6CO)O[C@@H]5CO)O[C@@H]4CO)O[C@@H]3CO
not listed: [1]
inactive: all other assays above

C=C[C@H]1CN2CC[C@H]1C[C@@H]2[C@@H](O)c1ccnc2ccc(OC)cc12
inactive: all assays above

COc1ccc(C(=O)c2ccccc2)c(O)c1
inactive: all assays above

COc1ccc(C(Cl)=C(c2ccc(OC)cc2)c2ccc(OC)cc2)cc1
not listed: [1]
inactive: all other assays above

CCOc1ccc(NC(C)=O)cc1
inactive: all assays above

C/C=C/c1ccc(O)c(OC)c1
inactive: all assays above

CCCN(CCC)S(=O)(=O)c1ccc(C(=O)O)cc1
inactive: all assays above

CCCCC(CC)COC(=O)c1ccc(N(C)C)cc1 (configuration not stated)
inactive: all assays above

NCCNc1cccc2ccccc12
not listed: [1]
inactive: all other assays above

O=C(O)c1ccc(S(=O)(=O)N(Cl)Cl)cc1
inactive: all assays above

COc1cc([C@H]2Oc3cc([C@H]4Oc5cc(O)cc(O)c5C(=O)[C@@H]4O)ccc3O[C@@H]2CO)ccc1O
inactive: all assays above

CCOc1ccccc1C(N)=O
inactive: all assays above

Source: PubChem BioAssay (NCATS)
